According to PubChem BioAssay (NCATS):
Values without a mark were called inactive. Records with an inconclusive call do not appear. Activity calls are given as the source filed them. Unless noted, calls follow the shape of the full dose curve. Where a SMILES comes first, the peptide text is derived from it. [ ]: non-standard residue; d: D form. pGlu = O=C1CC[C@@H](C(=O)O)N1; Thz = O=C(O)[C@@H]1CSCN1

test system: not listed separately; experiment: S16 Schwann cell PMP22 intronic element beta-lactamase assay (AID 624044); details: S16 rat Schwann cells, PMP22 element beta-lactamase FRET, 24 h; series mostly up to 38.3 µM; ratio activity, negative = inhibition: at the top concentration; also: nearly all actives have a fitted effect of over 15% in size; also: potency is read from the fitted curve at half-maximal effect;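 as to ratio activity, negative = inhibition: 0% = DMSO and -100% = potassium clavulanate positive control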
In short: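 Beta-lactamase reporter under a PMP22 intronic regulatory element in stable S16 rat Schwann cells; 24 h compound exposure. 460 nm blue signal normalized between DMSO (0%) and potassium clavulanate, with 535 nm FRET tracking viability; curves classed by r2 and response.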

Row | Structure (SMILES) | ratio activity, negative = inhibition [%] | Potency
1 | O=C(CCN1CCN(CCO)CC1)N1c2ccccc2Sc2ccc(C(F)(F)F)cc21 | -2.89 | 
2 | C=CC(N)CCC(=O)O (stereo not drawn) | -0.767 | 
3 | O=C1CC[C@@H](C(=O)N2CSC[C@H]2C(=O)O)N1 ([pGlu]-[Thz]-OH) | 6.91 | 
4 | O=C(O)c1cc(O)c(O)c(O)c1 | 2.12 | 
5 | O=C(O)COc1ccc(C(=O)c2cccs2)c(Cl)c1Cl |  | inactive
6 | CCCCCC[C@@H](O)C/C=C\CCCCCCCC(=O)O | -7.1 | 
7 | C=C(Nc1ccc(OCC)cc1)Nc1ccc(OCC)cc1 |  | inactive
8 | CCCCCCOc1ccccc1C(N)=O | 2.3 | 
9 | CCCCC[C@H](O)/C=C/[C@@H]1[C@@H](C/C=C\CCCC(=O)O)[C@@H](O)C[C@H]1O | 0.708 | 
10 | CN1[C@@H]2CC[C@H]1CC(OC(c1ccccc1)c1ccccc1)C2 (stereo partly drawn) |  | inactive
11 | Cc1ccc(O)c(-n2nc3ccccc3n2)c1 | 0.634 | 
12 | CC1(C)S[C@@H]2[C@H](NC(=O)[C@H](NC(=O)N3CCN(S(C)(=O)=O)C3=O)c3ccccc3)C(=O)N2[C@H]1C(=O)O | 4.38 | 
13 | CC(=O)[C@]1(O)Cc2c(O)c3c(c(O)c2[C@@H](O[C@H]2C[C@H](N)[C@H](O)[C@H](C)O2)C1)C(=O)c1c(O)cccc1C3=O |  | 398 nM (active)
14 | CCCCCCCCCCCC(=O)[O][Sn]([CH2]CCC)([CH2]CCC)[O]C(=O)CCCCCCCCCCC | 0.979 | 
15 | CCCCCCCCCCCCCCCC(=O)OC(C)C | 4.15 | 
16 | CC1(C)[C@@H](O)CC[C@]2(C)[C@H]3C(=O)C=C4[C@@H]5C[C@@](C)(C(=O)O)CC[C@]5(C)CC[C@@]4(C)[C@]3(C)CC[C@@H]12 | -23.4 | 

biological target: Glutaminase kidney isoform, mitochondrial (Homo sapiens) (UniProt O94925); experiment: qHTS for Inhibitors of Glutaminase (GLS): LOPAC Validation (AID 624146; active = well fitted curve in the direction sought with a large enough effect; an effect the other way counts as inactive or inconclusive;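 also: glutamate product detected by oxidase and peroxidase coupled Amplex red fluorescence gain; % is scaled to controls: 0 for no effect and ±100 for the full control effect; nearly all actives have a fitted effect of over 60% in size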); details: glutaminase enzyme activity inhibition; series mostly up to 46.1 µM; activity change, negative = inhibition: at the top concentration
In short: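 hKGA in 45 mM KH2PO4 (pH 8.2), 0.02% Tween-20 with compound, then 1mM L-Glutamine (stock as added) plus glutamate oxidase/HRP/Amplex red coupling mix. Fluorescence read initially and after 30 min at RT; signal change reflects glutamate formation.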

Sequence of Glutaminase kidney isoform, mitochondrial (Homo sapiens) (O94925 whole entry, looked up, canonical isoform): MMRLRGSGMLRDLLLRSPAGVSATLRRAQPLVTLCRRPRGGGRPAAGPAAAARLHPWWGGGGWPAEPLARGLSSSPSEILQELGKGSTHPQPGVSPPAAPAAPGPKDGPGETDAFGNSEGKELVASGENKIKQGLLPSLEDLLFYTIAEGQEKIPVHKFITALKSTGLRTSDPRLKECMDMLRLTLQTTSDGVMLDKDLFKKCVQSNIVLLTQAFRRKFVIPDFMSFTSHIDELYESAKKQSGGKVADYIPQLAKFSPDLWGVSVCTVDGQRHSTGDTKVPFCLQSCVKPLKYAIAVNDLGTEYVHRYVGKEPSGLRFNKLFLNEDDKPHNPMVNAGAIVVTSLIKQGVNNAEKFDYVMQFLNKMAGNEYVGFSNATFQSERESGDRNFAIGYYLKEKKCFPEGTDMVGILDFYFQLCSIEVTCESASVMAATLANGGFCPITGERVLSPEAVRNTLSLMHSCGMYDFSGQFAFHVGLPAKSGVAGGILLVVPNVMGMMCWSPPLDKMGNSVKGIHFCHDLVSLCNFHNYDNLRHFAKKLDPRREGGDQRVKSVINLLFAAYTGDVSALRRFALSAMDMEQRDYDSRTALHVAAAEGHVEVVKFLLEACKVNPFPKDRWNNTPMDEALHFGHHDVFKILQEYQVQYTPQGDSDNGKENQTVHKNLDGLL

Row | Structure (SMILES) | activity change, negative = inhibition [%]
17 | COc1ccc(/C=C/C(=O)Nc2ccccc2C(=O)O)cc1OC | -11.1
18 | N=c1ccn2c(n1)O[C@H]1[C@H](O)[C@@H](CO)O[C@H]12 | 38.5
19 | C=CC(N)CCC(=O)O (stereo not drawn) | -0.722

test system: not listed separately; experiment: qHTS of Trypanosoma Brucei Inhibitors: LOPAC Validation (AID 624147; active = well fitted curve in the direction sought with a large enough effect; an effect the other way counts as inactive or inconclusive; also: 0% is about no effect); details: purified enzyme assay, luminescence, 45 min; series mostly up to 57.5 µM; activity change, negative = inhibition: at the top concentration
In short: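 In this concentration-response screen, enzyme-free wells defined baseline while DMSO plates tracked drift. Each reaction combined TbPYK, substrate, compound and 130 uM ADP for 45 min at room temperature. Kinase-Glo Plus luminescence gave the signal.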

Row | Structure (SMILES) | activity change, negative = inhibition [%]
20 | COc1ccc(/C=C/C(=O)Nc2ccccc2C(=O)O)cc1OC | -0.909
21 | N=c1ccn2c(n1)O[C@H]1[C@H](O)[C@@H](CO)O[C@H]12 | -4.35
22 | C=CC(N)CCC(=O)O (stereo not drawn) | -12.5

biological target: Glucagon-like peptide 1 receptor (Homo sapiens) (UniProt P43220); experiment: qHTS of GLP-1 Receptor Agonists: LOPAC Validation (AID 624148; active = well fitted curve in the direction sought with a large enough effect; an effect the other way counts as inactive or inconclusive;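 also: luminescence from a luciferase reporter switched on by cAMP; 0% is about no effect; higher luminescence signal means agonism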); details: GLP-1R agonist cell assay; series mostly up to 46.1 µM; activation: at the top concentration
In short: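 Agonism scored as increased luciferase luminescence driven by cAMP in HEK293 clones carrying GLP-1R. Cells settled 12 hours, received compound for 4-6 hr at 37 deg C, 5% CO2, and were read after 12 min detection reagent at RT.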

Sequence of Glucagon-like peptide 1 receptor (Homo sapiens) (P43220 whole entry, looked up): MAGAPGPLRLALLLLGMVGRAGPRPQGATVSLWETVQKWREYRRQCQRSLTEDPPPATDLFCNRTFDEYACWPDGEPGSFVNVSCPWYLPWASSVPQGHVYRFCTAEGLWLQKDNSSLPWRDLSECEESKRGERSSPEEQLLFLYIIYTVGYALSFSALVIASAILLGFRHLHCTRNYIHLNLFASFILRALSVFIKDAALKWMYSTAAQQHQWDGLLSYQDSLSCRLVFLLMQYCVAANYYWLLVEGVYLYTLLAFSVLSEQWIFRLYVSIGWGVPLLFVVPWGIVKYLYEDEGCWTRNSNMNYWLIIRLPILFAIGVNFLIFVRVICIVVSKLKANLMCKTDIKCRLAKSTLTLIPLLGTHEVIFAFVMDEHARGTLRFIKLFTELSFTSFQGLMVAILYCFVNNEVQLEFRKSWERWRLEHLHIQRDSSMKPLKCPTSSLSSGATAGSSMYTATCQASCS

Row | Structure (SMILES) | activation [%]
23 | COc1ccc(/C=C/C(=O)Nc2ccccc2C(=O)O)cc1OC | -1.34
24 | N=c1ccn2c(n1)O[C@H]1[C@H](O)[C@@H](CO)O[C@H]12 | 5.09
25 | C=CC(N)CCC(=O)O (stereo not drawn) | 0.871

test system: not listed separately; experiment: qHTS of Nrf2 Activators: LOPAC Validation (AID 624149; active = well fitted curve in the direction sought with a large enough effect; an effect the other way counts as inactive or inconclusive; also: 0% is about no effect); details: Nrf2/ARE reporter cell assay; series mostly up to 46.1 µM; activation: at the top concentration
In short: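 AREc32_Fluc cells, 1000/well, OPTI-MEM + 5% FBS, o/n 37 deg C 5% CO2; compound pin-transfer, 24 hr 37 deg C; Steady-Glo 30 min RT, luminescence read.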

Row | Structure (SMILES) | activation [%]
26 | COc1ccc(/C=C/C(=O)Nc2ccccc2C(=O)O)cc1OC | -4.41
27 | N=c1ccn2c(n1)O[C@H]1[C@H](O)[C@@H](CO)O[C@H]12 | 5.68
28 | C=CC(N)CCC(=O)O (stereo not drawn) | 0.809
